Compound activity from PubChem BioAssay.
Neddylation inh: inhibitors of cullin neddylation, primary screen, biochemical, TR-FRET, uHTS, NAE and Ubc12 | NEDD8-conjugating enzyme Ubc12 (Homo sapiens) + NEDD8-activating enzyme E1 regulatory … | inhibition, % at 25 µM | actives 0.58% (n = 360,000); in the data active = inhibition above about 36%
NOD2-RIPK2 inh: NOD2-RIPK2 binding disruptors in cells, primary screen, fluorescence, CHO cells, BLA complementation; Receptor-interacting serine/threonine-protein kinase 2 (Homo sapiens), O43353; CCF4 ratio; inhibition, % at 4.98 µM; actives 0.38% (n = 360,000); AID 624267, 2012; in the data active = inhibition above about 21%
TLR4-MyD88 BLA: inhibitors of TLR4-MyD88 association in cells, primary screen, cell-based, HeLa CL3-4, BLA complementation, FRET ratio | Toll-like receptor 4 (Homo sapiens) + Myeloid differentiation primary response protein … | HeLa CL3-4 TLR4/MyD88 BLA complementation | inhibition, % at 8.4 µM | actives 0.18% (n = 200,000) | AID 861, 2007; in the data active = inhibition above about 25%
NPR1 activator: GC-A stimulated cGMP production enhancers – HEK293 GC-A cells, cGMP TR-FRET, EC30 ANP, primary screen. Atrial natriuretic peptide receptor 1 (Homo sapiens), P16066. 0% at EC30 ANP, 100% saturating ANP. activation, % at 10 µM. actives 0.14% (n = 370,000); in the data active = activation above about 40%
NPR2 activator: human GC-B receptor activators, primary screen, HEK293 GC-B cells, cGMP TR-FRET, EC30 CNP. 0% at EC30 CNP, 100% saturating CNP. activation, % at 10 µM. actives 0.11% (n = 370,000). Atrial natriuretic peptide receptor 2 (Homo sapiens), P20594;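 active = activation at 10 µM reaching about 35% in either raw or pattern-adjusted values, limit read from the data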
Target sequence (P20594 whole entry, looked up): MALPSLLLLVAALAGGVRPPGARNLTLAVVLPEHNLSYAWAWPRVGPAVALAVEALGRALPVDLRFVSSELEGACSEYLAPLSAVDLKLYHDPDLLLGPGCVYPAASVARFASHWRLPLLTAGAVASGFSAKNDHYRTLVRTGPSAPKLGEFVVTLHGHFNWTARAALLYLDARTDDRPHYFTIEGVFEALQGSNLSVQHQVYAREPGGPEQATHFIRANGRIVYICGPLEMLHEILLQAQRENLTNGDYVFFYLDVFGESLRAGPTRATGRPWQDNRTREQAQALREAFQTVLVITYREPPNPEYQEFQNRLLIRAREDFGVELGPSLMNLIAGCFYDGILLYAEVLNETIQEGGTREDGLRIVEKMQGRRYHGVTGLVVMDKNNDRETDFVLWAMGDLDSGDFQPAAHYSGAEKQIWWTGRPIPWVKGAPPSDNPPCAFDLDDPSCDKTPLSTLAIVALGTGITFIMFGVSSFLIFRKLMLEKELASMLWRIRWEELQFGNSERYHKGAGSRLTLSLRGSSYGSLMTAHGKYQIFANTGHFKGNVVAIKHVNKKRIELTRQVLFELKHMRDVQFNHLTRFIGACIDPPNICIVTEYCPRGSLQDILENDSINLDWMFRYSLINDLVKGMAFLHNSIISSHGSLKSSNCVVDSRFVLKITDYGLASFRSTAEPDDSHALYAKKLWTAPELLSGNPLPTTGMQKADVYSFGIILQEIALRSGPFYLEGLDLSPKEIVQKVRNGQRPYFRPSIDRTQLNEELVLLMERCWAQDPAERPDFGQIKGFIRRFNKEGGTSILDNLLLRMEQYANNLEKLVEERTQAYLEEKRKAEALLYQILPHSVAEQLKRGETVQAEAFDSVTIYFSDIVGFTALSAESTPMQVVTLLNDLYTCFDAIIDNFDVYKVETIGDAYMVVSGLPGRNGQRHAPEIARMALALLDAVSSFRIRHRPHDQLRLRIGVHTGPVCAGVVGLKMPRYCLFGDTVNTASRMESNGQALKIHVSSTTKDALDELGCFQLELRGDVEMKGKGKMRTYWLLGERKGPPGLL
TLR9-MyD88 block: inhibitors of TLR9-MyD88 association in cells, primary screen, cell-based, CHO, BLA complementation, fluorescence | AID 504734, 2011 | inhibition, % at 4.98 µM | CCF4 FRET ratio | actives 0.21% (n = 340,000) | Toll-like receptor 9 (Homo sapiens) + Myeloid differentiation primary response protein …;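 active = inhibition above the mean over all tested compounds plus 3 SD, cut at about 21% in these data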
Neddyl inh conf: blockade of NEDD8 conjugation to cullin – biochemical, TR-FRET, single concentration, confirmation. shares compounds with Neddylation inh. TR-FRET cullin neddylation biochemical assay. calls only at 25 µM. actives 13% (n = 1,800). AID 652217, 2013; in the data active = inhibition above about 40%;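 also: neddylation substrate is the cullin 1 ring ligase complex with SKP2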
Each line names hits and unclear results; the compound was inactive in the other large screens (follow-up assays come after a bar, where shown). Only some compounds are listed: those with a hit (about 1.2% of all), similar ones and a draw of the others.

O=c1c(-c2ccco2)nc2ccccc2n1C(CCc1ccccc1)c1nc2ccccc2[nH]1 (configuration not stated)	none (no result: TLR4-MyD88 BLA, TLR9-MyD88 block)
CN(C)c1nc(OCc2ccccc2)c2ncc(=O)[nH]c2n1	Neddylation inh 44.4 (not shown: TLR4-MyD88 BLA)
COc1ccc(Cn2nnnc2CN(CCCN2CCOCC2)Cc2cc3cc(OC)ccc3[nH]c2=O)cc1	none
O=C(O)Cn1c(=O)c(-c2ccccc2)nc2ccccc21	Neddylation inh 55 (not shown: TLR4-MyD88 BLA)
COc1ccccc1OCC(=O)/C=C1/N(C)c2ccccc2C1(C)C	Neddylation inh 46 | Neddyl inh conf inactive
CC(C)Cc1nc(N2CCCCC2)c(C#N)c2c1CCC2	Neddylation inh 39
CC1(C)Cc2c(sc(NC(=O)c3ccc4c(c3)OCCO4)c2C(N)=O)C(C)(C)N1	Neddylation inh 40 (no result: TLR4-MyD88 BLA) | Neddyl inh conf inactive
CCN(C(=O)COC(=O)c1ccccc1NCc1ccco1)c1c(N)n(Cc2ccccc2)c(=O)[nH]c1=O	none (not shown: Neddylation inh, TLR4-MyD88 BLA)
O=c1[nH]c2cc3c(cc2cc1CN(Cc1ccc2c(c1)OCO2)Cc1nnnn1CC1CCCO1)OCO3 (configuration not stated)	Neddylation inh 38.9 | Neddyl inh conf inactive
Cc1cc(C)c2c(N)c(C(=O)c3ccccc3)sc2n1	Neddylation inh 45 (no result: TLR4-MyD88 BLA, TLR9-MyD88 block) | Neddyl inh conf active
O=C(Nc1ccc2nsnc2c1)C1CC1	Neddylation inh 56 | Neddyl inh conf active
Nc1c(C(=O)Nc2ccccc2)sc2nc(-c3ccco3)ccc12	none (not shown: Neddylation inh)
C=CCn1c(O)c(N=O)c2ccccc21	none (no result: TLR4-MyD88 BLA)
O=C1C2CC3N1CCC31c3ccccc3-n3c1c2ccc3=O (configuration not stated)	Neddylation inh 45 (no result: TLR4-MyD88 BLA) | Neddyl inh conf active
COc1ccc(-c2cc(C(=O)N(C)CC(=O)Nc3ccccc3Br)c3ccccc3n2)cc1OC	Neddylation inh 47 (no result: TLR4-MyD88 BLA) | Neddyl inh conf active
CC(=O)N1CCN(c2nc(CC(C)C)c3c(c2C#N)CCC3)CC1	none (not shown: Neddylation inh)
CC(/C=C/c1ccc(N(C)C)cc1)=N\N=C1\NC(=O)CC(C(=O)Nc2ccccc2)S1 (configuration not stated)	none
CC(C)C[C@@H]1COc2cc(Br)ccc2S(=O)(=O)N1Cc1cn(Cc2ccco2)nn1	none (no result: Neddylation inh, NOD2-RIPK2 inh, TLR4-MyD88 BLA, TLR9-MyD88 block)
COc1ccc(OC)c(Nc2nc(-c3ccncc3)nc3ccccc23)c1	none (not shown: Neddylation inh, TLR4-MyD88 BLA)
CS(=O)(=O)Nc1ccccc1C(=O)Nc1cccc(Cl)c1	Neddylation inh 47
CC(C)NC(=O)c1sc2nc(-c3cccs3)cc(-c3cccs3)c2c1N	none (no result: Neddylation inh, NOD2-RIPK2 inh, TLR9-MyD88 block)
COCCn1nnnc1CN(Cc1cccnc1)Cc1cc2cc(OC)ccc2[nH]c1=O	Neddylation inh 43.0 | Neddyl inh conf inactive
O=c1[nH]c2cc3c(cc2cc1CN(Cc1cccs1)Cc1nnnn1Cc1ccco1)OCCO3	Neddylation inh 45.0 | Neddyl inh conf inactive
Cc1c(C(=O)N/N=C/c2ccncc2)nnn1-c1nonc1N	none (no result: TLR4-MyD88 BLA)
Cc1nc2c(C(=O)N3CCN(c4ccccn4)CC3)cnn2c(C)c1Cc1cccc(Cl)c1	Neddylation inh 45 | Neddyl inh conf inactive
COCC(=O)N(C)C[C@@H]1Oc2cc(-c3ccc(F)cc3)ccc2S(=O)(=O)N([C@H](C)CO)C[C@H]1C	none (no result: TLR4-MyD88 BLA)
CCCCCCCCN1C(=O)[C@@H](CC(=O)NCc2ccc(OC)c(OC)c2)C[C@@]2(C(=O)OC)C1=C[C@H](COCc1ccccc1)O[C@@H]2C	none (no result: Neddylation inh, NOD2-RIPK2 inh, TLR4-MyD88 BLA, TLR9-MyD88 block)
COc1ccc2[nH]c(=O)c(CN(Cc3nnnn3Cc3ccccc3)CC3CCCO3)cc2c1 (configuration not stated)	Neddylation inh 46.0 | Neddyl inh conf inactive
COc1ccc(S(=O)(=O)Nc2ccccc2C(=O)NCc2ccco2)cc1	Neddylation inh 40 | Neddyl inh conf active
O=C1Nc2cc(C(=O)NCCCN3CCCC3)ccc2S/C1=C/c1ccccc1F	none (no result: TLR4-MyD88 BLA)
Cc1ccc(S(=O)(=O)c2n[nH]n3c2nc(=O)c2ccccc23)cc1	Neddylation inh 40.0 | Neddyl inh conf inactive
CCOc1ccc(NC(=O)CN(C)C(=O)c2cc(-c3ccc(OC)cc3)nc3ccccc23)cc1OCC	Neddylation inh 55 (not shown: TLR4-MyD88 BLA)
CS(=O)(=O)Nc1ccccc1C(=O)NCCSc1ccccc1	Neddylation inh 42 (no result: TLR4-MyD88 BLA) | Neddyl inh conf inactive
CCCN1CCS(=O)(=O)N(Cc2cn(Cc3ccc(F)cc3)nn2)C(C(=O)OC)C1 (configuration not stated)	none (no result: Neddylation inh, NOD2-RIPK2 inh, TLR4-MyD88 BLA, TLR9-MyD88 block)
CCN(CC)C(=O)c1sc2nc(-c3ccncc3)[nH]c(=O)c2c1C	Neddylation inh 39 | Neddyl inh conf active
CCc1cc2c(=O)[nH]c(-c3ccncc3)nc2s1	Neddylation inh 40
C=C1C(=O)[C@]23C[C@H]1CC[C@H]2[C@]1(C)[C@@H](O)CC[C@@](C)(C(=O)O)[C@H]1C[C@@H]3O	none (no result: TLR4-MyD88 BLA, TLR9-MyD88 block)
COc1ccc2cc3cc(C(=O)NCCN4CCc5ccccc5C4)sc3nc2c1	Neddylation inh 50 | Neddyl inh conf inactive
CCOC(=O)CC[C@H]1CC[C@]2(CCCN(S(=O)(=O)C3CCCCC3)C2)O1	none (no result: Neddylation inh, NOD2-RIPK2 inh, TLR4-MyD88 BLA, TLR9-MyD88 block)
O=C(Nc1nc2c(Br)cccc2s1)c1ccc2c(c1)OCCO2	none (no result: Neddylation inh, NOD2-RIPK2 inh, TLR4-MyD88 BLA, TLR9-MyD88 block)
COc1ccc(Nc2nc(-c3ccncc3)nc3ccccc23)cc1	Neddylation inh 43 (no result: TLR4-MyD88 BLA) | Neddyl inh conf inactive
Cc1cccc(-n2ncc3c(NCc4ccccn4)ncnc32)c1	Neddylation inh 40 | Neddyl inh conf inactive
COc1cc2ccccc2cc1C(=O)OCC(=O)N(CC(C)C)c1c(N)n(Cc2ccccc2)c(=O)[nH]c1=O	Neddylation inh 47.3 (no result: TLR4-MyD88 BLA) | Neddyl inh conf inactive
CCN(CC)CCNC(=O)c1ccc(NC(=O)c2cc(-c3ccco3)nc3ccccc23)cc1	Neddylation inh 53 (no result: TLR4-MyD88 BLA) | Neddyl inh conf inactive
COc1ccc(/C=N/NC(=O)c2ccccc2O)cc1Cn1cc(Cl)cn1	Neddylation inh 48 | Neddyl inh conf active
C=C1C(=O)OC2CC1C(OC(C)=O)CC(C)=CCCC(C)=CCCC2(C)O (configuration not stated)	none (no result: TLR4-MyD88 BLA, TLR9-MyD88 block)
CC(C)(CNC(=O)c1ccccc1NS(C)(=O)=O)N1CCCCC1	Neddylation inh 45 (no result: TLR4-MyD88 BLA) | Neddyl inh conf inactive
CN(C)CCNC(=O)c1cccc(-c2cnc3c(NC=O)cc(-c4ccc(F)cc4)cn23)c1	none (no result: TLR4-MyD88 BLA, TLR9-MyD88 block)
COc1ccc(-c2cc3ccccc3n2CC(O)CNC(CO)(CO)CO)cc1 (configuration not stated)	Neddylation inh 45.1
COC(=O)C[C@@H]1CC[C@@H]2[C@H](COc3ccc(NC(=O)c4ccc(F)c(F)c4)cc3C(=O)N2C)O1	none (no result: Neddylation inh, NOD2-RIPK2 inh, TLR4-MyD88 BLA, TLR9-MyD88 block)
C[C@H](NC(=O)C[C@@H]1C[C@@H]2c3cc(NC(=O)C4CCC4)ccc3O[C@@H]2[C@@H](CO)O1)c1ccccc1	none (no result: Neddylation inh, NOD2-RIPK2 inh, TLR4-MyD88 BLA, TLR9-MyD88 block)
